Records with an inconclusive call do not appear. Activity calls are given as the source filed them. Calls come from the whole dose curve; as a rule, active = well fitted curve in the direction sought with a large enough effect; inconclusive = small, poorly fitted or top-dose-only effect, or another doubt; inactive = no such curve, though single readings can be large; an effect the other way counts as inactive or inconclusive. *1 amine or outer side, *2 acyl side, *3 side chain or, on linkers, in order; H or OH if unused. Where a SMILES comes first, the peptide text is derived from it. Bridges are numbered along the chain shown (N, C = ends). [ ]: non-standard residue; d: D form. The star is where a group is joined. pTerphenylCO(4''-OnC5H11) = CCCCCOc1ccc(-c2ccc(-c3ccc(C(=O)*)cc3)cc2)cc1; Orn(4R-OH,5R-OH) = O=C([C@H](C[C@@H](O)[C@@H](O)N[*:3])N[*:1])[*:2]; hTyr(3S-OH,4S-OH) = N[C@H](C(=O)O)[C@H](O)[C@@H](O)c1ccc(O)cc1; Pro(3S-OH,4S-Me) = C[C@H]1CN[C@H](C(=O)O)[C@H]1O; Hyp = O=C(O)[C@@H]1C[C@@H](O)CN1
Key:
[1] = molecular target: Glutathione peroxidase 1 (Homo sapiens) (UniProt P07203); test: Primary qHTS Assay for Inhibitors of Recombinant Selenoprotein Glutathione Peroxidase 1 (GPX1) (AID 1845191); note: nearly all actives have a fitted effect of over 65% in size; for activity, negative = inhibition: % is set by controls: 0 for no effect and ±100 for the full control effect
Sequence of Glutathione peroxidase 1 (Homo sapiens) (P07203 whole entry, looked up): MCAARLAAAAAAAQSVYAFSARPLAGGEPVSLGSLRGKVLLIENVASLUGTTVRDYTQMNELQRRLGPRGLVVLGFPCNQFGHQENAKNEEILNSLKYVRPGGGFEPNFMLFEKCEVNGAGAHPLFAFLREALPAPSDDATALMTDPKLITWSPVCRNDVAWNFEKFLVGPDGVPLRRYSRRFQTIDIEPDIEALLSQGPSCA
Outline: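 NADPH consumption tracked by fluorescence at 340/450 nm between t=0 and t=15 min, room temperature. Final mix: 10 nM GPX1, 100 nM glutathione reductase, 1 mM GSH, 0.5 mM NADPH, 0.5 mM cumene hydroperoxide, 0.01% BSA; 30 min compound–enzyme preincubation.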

[2] = molecular target: Phospholipid hydroperoxide glutathione peroxidase GPX4 (Homo sapiens) (UniProt P36969); test: Primary qHTS Assay for Inhibitors of Recombinant Selenoprotein Glutathione Peroxidase 4 (GPX4) (AID 1845192); note: nearly all actives have a fitted effect of over 65% in size; note: potency is the fitted concentration of half-maximal effect; for activity change, negative = inhibition: series mostly up to about 50 µM; % is set by controls: 0 for no effect and ±100 for the full control effect
Sequence of Phospholipid hydroperoxide glutathione peroxidase GPX4 (Homo sapiens) (P36969 whole entry, looked up): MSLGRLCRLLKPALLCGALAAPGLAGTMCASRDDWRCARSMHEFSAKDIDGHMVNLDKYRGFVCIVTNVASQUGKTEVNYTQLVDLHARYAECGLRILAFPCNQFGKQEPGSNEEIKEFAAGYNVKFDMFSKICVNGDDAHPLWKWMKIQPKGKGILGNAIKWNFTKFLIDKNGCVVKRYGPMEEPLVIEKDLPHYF
Outline: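 NADPH consumption followed by fluorescence at 340/450 nm, t=0 and after 15 min at room temperature. Reaction started with cumene hydroperoxide (0.5 mM final) after 30 min compound–GPX4 preincubation; final 200 nM GPX4, 100 nM GR, 1 mM GSH, 0.5 mM NADPH.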

[3] = Primary fluorescence-based thiol-reactive (MSTI) qHTS assay for identification of artifact compounds. (AID 1845221); note: nearly all actives have a fitted effect of over 65% in size; note: potency is the fitted concentration of half-maximal effect;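 for activity change, negative = thiol reactive: series mostly up to about 54 µM; thiol-reactive compounds lower the probe fluorescence signal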
Outline: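 MSTI probe at 4 uM final in 2% DMSO/PBS pH 7.4; compounds, 1 h at room temperature in dark. Fluorescence Ex/Em 525/598 nm, normalised to Acetyl-MSTI and MSTI, fitted to 4-parameter Hill.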

[4] = test system: Nanoluciferase (engineered Oplophorus gracilirostris luciferase); test: Primary Nanoluciferase (NLuc) qHTS assay for identification of artifact compounds. (AID 1845222);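 note: NLuc secreted into diluted conditioned medium of S16 cells; series mostly up to about 54 µM; 0% = DMSO and -100% = no enzyme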
Outline: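 NLuc from S16 cell medium (1:55) plus test compounds, 15 min, room temperature. Luminescence after Nano-Glo (1:100) addition, 5 min.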

[5] = Primary redox qHTS assay for identification of artifact compounds. (AID 1845223); note: potency is the fitted concentration of half-maximal effect;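 for redox activity (% of DA3003): 0% = DMSO and 100% = reference compound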
Outline: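 Redox-cycling detection via DTT (250 uM final) oxidation coupled to Amplex Red (25 uM)/HRP (250 mU/mL) in HBSS. 15 min preincubation plus 30 min after DTT, room temperature. Ex/Em 525/598 nm; 4-parameter Hill fit against DMSO and 10 uM DA3003.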

[6] = molecular target: Luciferin 4-monooxygenase (Photinus pyralis) (UniProt P08659); test: Primary firefly luciferase (FLuc) qHTS assay for identification of artifact compounds. (AID 1845220); note: nearly all actives have a fitted effect of over 60% in size;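 for activity change, negative = inhibition: series mostly up to about 54 µM; plate controls were DMSO vehicle for no effect and no enzyme for full effect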
Outline: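 FLuc 10 nM; luciferin 10 uM; ATP 10 uM; Tris-acetate pH 7.6, Mg-acetate 10 mM; 15 min RT preincubation; 5 min reaction; luminescence.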

CC(C)(C)c1ccc(C(=O)Nc2cn3cc(-n4ccnc4)ccc3n2)cc1
inactive: Potency [1] | Potency [2] | Potency [3] | Potency [4] | Potency [5]

CCCc1cc(C)n(C)c(=O)c1CN(C)C(=O)c1cc(-c2ccc(N3CCN(C(C)C)CC3)nc2)cc2c1cnn2C(C)C
inactive: Potency [1] | Potency [2] | Potency [3] | Potency [4] | Potency [5]

CN[C@@H]1[C@H](O[C@H]2[C@H](O[C@@H]3[C@@H](O)[C@H](O)[C@@H](N=C(N)N)[C@H](O)[C@H]3N=C(N)N)O[C@@H](C)[C@]2(O)CO)O[C@@H](CO)[C@H](O)[C@H]1O
inactive: Potency [1] | Potency [6] | Potency [3] | Potency [4] | Potency [5]

COc1ccc2cc(-c3cc(-c4cc(Cl)cc(Cl)c4)nn3C(C)c3ccc(C(=O)NCCC(=O)O)cc3)ccc2c1 (configuration not stated)
inactive: Potency [1] | Potency [6] | Potency [3] | Potency [4] | Potency [5]

CCOc1ccc(-n2c(C(C)N(Cc3cccnc3)C(=O)Cc3ccc(F)c(C(F)(F)F)c3)nc3ncccc3c2=O)cc1 (configuration not stated)
inactive: Potency [1] | Potency [2] | Potency [4] | Potency [5]

N#Cc1ccc(N2N=C3c4ccc(C(=O)O)cc4CC[C@@H]3[C@@H]2C2CCCC2)cc1Cl
inactive: Potency [1] | Potency [6] | Potency [3] | Potency [4] | Potency [5]

O=C(Nc1nc2ccc([N+](=O)[O-])cc2s1)C1CCCCC1
inactive: Potency [1] | Potency [2] | Potency [4] | Potency [5]

CC[C@@H]1C[C@]1(NC(=O)[C@@H]1C[C@@H]2CN1C(=O)[C@H](C(C)(C)C)NC(=O)OCC(C)(C)CCCCc1cccc3c1CN(C3)C(=O)O2)C(=O)NS(=O)(=O)C1CC1
inactive: Potency [1] | Potency [6] | Potency [3] | Potency [4] | Potency [5]

CC(O)C(C)n1ncn(-c2ccc(N3CCN(c4ccc(OCC5COC(Cn6cncn6)(c6ccc(Cl)cc6Cl)O5)cc4)CC3)cc2)c1=O (configuration not stated)
inactive: Potency [1] | Potency [2] | Potency [4] | Potency [5]

C=C1C(=O)O[C@@H]2/C=C(\CO)CC/C=C(/C=O)C[C@@H](O)[C@@H]12
inactive: Potency [1] | Potency [2] | Potency [4] | Potency [5]

Cc1ccnc(NC(=O)C(C)c2cccc(C(=O)c3ccccc3)c2)c1 (configuration not stated)
inactive: Potency [1] | Potency [2] | Potency [3] | Potency [4] | Potency [5]

Cc1cc(C(C)Nc2ccccc2C(=O)O)c2nc(N3CCOCC3)cc(=O)n2c1 (configuration not stated)
inactive: Potency [1] | Potency [2] | Potency [4]

Cc1c(NC(=O)OCC2COCCN2)cn2ncnc(Nc3ccc4c(cnn4Cc4cccc(F)c4)c3)c12 (configuration not stated)
inactive: Potency [2] | Potency [6] | Potency [3] | Potency [4] | Potency [5]

Cc1nc(NC(=O)N2CCCC2C(N)=O)sc1-c1ccnc(C(C)(C)C(F)(F)F)c1 (configuration not stated)
inactive: Potency [2] | Potency [6] | Potency [3] | Potency [4] | Potency [5]

CNC1CN(c2ccc3c(=O)c(C(=O)O)cn(-c4nccs4)c3n2)CC1OC (configuration not stated)
inactive: activity change, negative = inhibition [2] -2.33% [at 9.73 µM] | activity change, negative = inhibition [6] -6.28% [at 11.6 µM] | activity change, negative = thiol reactive [3] -3.65% [at 11.5 µM] | activity, negative = inhibition [4] -7.32% [at 11.6 µM] | redox activity (% of DA3003) [5] -6.95% [at 11.5 µM]

CC1=C(c2ccc(NC(=O)c3c(F)cccc3F)cc2)CN(c2nccs2)CC1
inactive: Potency [2] | Potency [6] | Potency [3] | Potency [4] | Potency [5]

Cc1ccc(C)c(-c2cc(C(F)(F)F)nn2-c2ccc(S(N)(=O)=O)cc2)c1
inactive: Potency [2] | Potency [6] | Potency [3] | Potency [4] | Potency [5]

O=c1cc(OCc2ccc(F)cc2)ccn1-c1ccc(OCCN2CCCC2)cc1
inactive: Potency [2] | Potency [6] | Potency [3] | Potency [4] | Potency [5]

C=C1/C(=C/C=C2\CCC[C@@]3(C)C2CCC3[C@H](C)/C=C/[C@@H](O)C2CC2)C[C@@H](O)C[C@@H]1O (some centres not stated)
inactive: Potency [2] | Potency [6] | Potency [3] | Potency [4]

C=C(NC(=O)C(=C)NC(=O)c1csc(C2=NC3c4csc(n4)C4NC(=O)c5csc(n5)C(C(C)(O)C(C)O)NC(=O)C5CSC(=N5)/C(=C/C)NC(=O)C(C(C)O)NC(=O)c5csc(n5)C3(CC2)NC(=O)C(C)NC(=O)C(=C)NC(=O)C(C)NC(=O)C(C(C)CC)NC2C=Cc3c(C(C)O)cc(nc3C2O)C(=O)OC4C)n1)C(N)=O (configuration not stated)
inactive: Potency [2] | Potency [6] | Potency [3] | Potency [4]

CCC1C(=O)N(C)c2cnc(Nc3ccc(C(=O)NC4CCN(C)CC4)cc3OC)nc2N1C1CCCC1 (configuration not stated)
inactive: Potency [2] | Potency [6] | Potency [3] | Potency [4]

C=CC(C)(O)CC[C@@H]1[C@@]2(C)CCCC(C)(C)C2CC[C@@]1(C)O (some centres not stated)
inactive: Potency [2] | Potency [6] | Potency [3] | Potency [4] | Potency [5]

CCn1c(N)c(C(=O)NC)c(=O)c2ccc(C#CC(C)(O)COC)nc21 (configuration not stated)
inactive: Potency [2] | Potency [6] | Potency [3] | Potency [4] | Potency [5]

C/C=C/C=C/C(=O)O[C@@H]1C=C2COC(=O)[C@]2(O)[C@@]2(C)CCCC(C)(C)[C@H]12
inactive: Potency [2] | Potency [6] | Potency [3] | Potency [4] | Potency [5]

O=C(Nc1ccccc1Br)NC1CCN(c2ccc(C(F)(F)F)cn2)C1 (configuration not stated)
inactive: Potency [2] | Potency [6] | Potency [3] | Potency [4] | Potency [5]

CCNC1(C(N)=O)CCN(c2ncnc3c2nc(-c2ccccc2Cl)n3-c2ccc(Cl)cc2)CC1
inactive: Potency [2] | Potency [6] | Potency [3] | Potency [4] | Potency [5]

CN(CC1COCCO1)S(=O)(=O)Nc1ccc2ccc3ncc(-c4cnn(C)c4)cc3c(=O)c2c1 (configuration not stated)
inactive: Potency [2] | Potency [6] | Potency [3] | Potency [4] | Potency [5]

CN(C)CCC(CSc1ccccc1)Nc1ccc(S(=O)(=O)NC(=O)c2ccc(N3CCN(Cc4ccccc4-c4ccc(Cl)cc4)CC3)cc2)cc1[N+](=O)[O-] (configuration not stated)
inactive: Potency [2] | Potency [6] | Potency [4] | Potency [5]
active: Potency [3] 2120 nM

CC[C@H]1OC(=O)[C@H](C)[C@@H](O[C@H]2C[C@@](C)(OC)[C@@H](O)[C@H](C)O2)[C@H](C)[C@@H](O[C@H]2O[C@H](C)C[C@H](N(C)C)[C@H]2O)[C@](C)(O)C[C@@H](C)C(=O)[C@H](C)[C@@H](O)[C@]1(C)O
inactive: Potency [2] | Potency [6] | Potency [3] | Potency [4] | Potency [5]

COc1cc(N(C)CCN(C)C)c(N)cc1Nc1nccc(-c2cn(C)c3ccccc23)n1
inactive: Potency [2] | Potency [6] | Potency [4]

CC(C)(F)CC(NC(c1ccc(-c2ccc(S(C)(=O)=O)cc2)cc1)C(F)(F)F)C(=O)NC1(C#N)CC1 (configuration not stated)
inactive: Potency [2] | Potency [6] | Potency [3] | Potency [4] | Potency [5]

CC(=O)O[C@@]12CO[C@@H]1C[C@H](O)[C@@]1(C)C(=O)[C@H](O)C3=C(C)[C@@H](OC(=O)[C@H](O)[C@@H](NC(=O)OC(C)(C)C)c4ccccc4)C[C@@](O)([C@@H](OC(=O)c4ccccc4)C12)C3(C)C (some centres not stated)
inactive: Potency [2] | Potency [6] | Potency [3] | Potency [4] | Potency [5]

O=c1cc(NCCCN[C@@H]2CCOc3c(Br)cc(Br)cc32)[nH]c2ccsc12
inactive: Potency [2] | Potency [6] | Potency [3] | Potency [4] | Potency [5]

COc1ccc(C(=O)O[C@H]2C=COC=C3C=C4C(=O)N(C)C(=S)C(=O)N4[C@@H]32)cc1Oc1cc(C=O)ccc1O
active: Potency [2] 3130 nM
inactive: Potency [6] | Potency [3] | Potency [4] | Potency [5]

O=C(c1ccc(F)cc1)N1CCCC(c2nc(-c3ccc(F)cc3)no2)C1 (configuration not stated)
inactive: Potency [2] | Potency [6] | Potency [3] | Potency [5]

O=C(O)CSc1cc(NS(=O)(=O)c2ccc(Br)cc2)c2ccccc2c1O
active: Potency [3] 474 nM | Potency [5] 5320 nM
inactive: Potency [2] | Potency [6]

CCCCCCOC(=O)/N=C(\N)c1ccc(NCc2nc3cc(C(=O)N(CCC(=O)OCC)c4ccccn4)ccc3n2C)cc1
inactive: Potency [2] | Potency [6] | Potency [3] | Potency [4] | Potency [5]

CC(OC1OCCN(Cc2n[nH]c(=O)[nH]2)C1c1ccc(F)cc1)c1cc(C(F)(F)F)cc(C(F)(F)F)c1 (configuration not stated)
inactive: Potency [2] | Potency [6] | Potency [3] | Potency [4] | Potency [5]

CCCCCOc1ccc(-c2ccc(-c3ccc(C(=O)N[C@H]4C[C@@H](O)[C@@H](O)NC(=O)[C@@H]5[C@@H](O)[C@@H](C)CN5C(=O)[C@H]([C@@H](C)O)NC(=O)[C@H]([C@H](O)[C@@H](O)c5ccc(O)cc5)NC(=O)[C@@H]5C[C@@H](O)CN5C(=O)[C@H]([C@@H](C)O)NC4=O)cc3)cc2)cc1 ({pTerphenylCO(4''-OnC5H11)}-[Orn(4R-OH,5R-OH)]T[Hyp][hTyr(3S-OH,4S-OH)]T[Pro(3S-OH,4S-Me)]; lactam 1-C)
inactive: Potency [2] | Potency [6] | Potency [3] | Potency [4] | Potency [5]

Cc1cc(OCCCS(C)(=O)=O)cc(C)c1-c1cccc(COc2ccc3c(c2)OCC3CC(=O)O)c1 (configuration not stated)
inactive: Potency [2] | Potency [6] | Potency [3] | Potency [4] | Potency [5]

CC[C@@H](Nc1c(Nc2cccc(C(=O)N(C)C)c2O)c(=O)c1=O)c1cc(C(C)C)co1
inactive: Potency [2] | Potency [6] | Potency [4] | Potency [5]
active: Potency [3] 2380 nM

CC(NCCCc1cccc(C(F)(F)F)c1)c1cccc2ccccc12 (configuration not stated)
inactive: Potency [2] | Potency [6] | Potency [3] | Potency [4] | Potency [5]

Source: PubChem BioAssay (NCATS)
